# Bioassay records deposited in PubChem BioAssay by National Center for Advancing Translational Sciences (NCATS).
# Compounds with a hit are over-represented: about 2.2% of the library has one in this group of screens.
# Mito fusion yeast: qHTS Assay for Small Molecule Inhibitors of Mitochondrial Division or Activators of Mitochondrial Fusion; S. cerevisiae fusion-defective mutant growth rescue, CellTiterGlo 48 h; Potency, µM (doses to about 46.1 µM), without a hit: at the top dose growth rescue (activation), most hits filed as activators; 320,000 compounds, 0.23% hits; also: % of control where 0% means no effect; nearly all actives have a fitted effect of over 45% in size
#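 S. cerevisiae fusion-defective temperature-sensitive mutants (e.g. fzo1-1, mgm1-5) grown 48 h at 37C in YPEG (ethanol/glycerol non-fermentable) medium with 23 nl compound per well; growth rescue read as CellTiterGlo luminescence.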
# aSyn rescue: qHTS of alpha-syn Inhibitors; 370,000 compounds, 0.14% hits; AID 652106, 2013; Yeast expressing alpha-synuclein, growth rescue, BacTiter-Glo, 24 h; Potency, µM (highest dose often 46.1 µM), for inactives: at the highest dose growth rescue (activation), actives largely listed as activators; also: % of control where 0% means no effect; nearly all actives have a fitted effect of over 65% in size
#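 Screening used galactose-induced yeast with toxic alpha-synuclein levels, exposed to compound for 24 hr at 30 deg C. Cell growth, read with BacTiter-Glo luminescence, gave the measured signal.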
# Abeta rescue: qHTS for compounds that reverse cellular toxicity of Amyloid beta (A-beta) peptide in yeast: Primary Screen; AID 1347071, 2019; Potency, µM (series often up to 46.1 µM), hits mostly activators; yeast expressing A-beta42, growth rescue, OD600, 48 h; response scale: 0% DMSO, 100% iron-clioquinol control; 410,000 compounds, 0.063% hits; also: nearly all actives have a fitted effect of over 55% in size
#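 Yeast A-beta toxicity model in growth medium with pinned compounds, 48 h at 30 C; growth read as absorbance at 600 nm. Normalized to FeCl3/clioquinol equimolar mix (positive) and DMSO (negative).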
# FUS yeast rescue: qHTS for Suppressors of FUS Proteinopathy: Primary screen using FUS-linked yeast assay | 390,000 compounds, 0.24% hits | AID 1347120, 2019 | Potency, µM (series often up to 76.6 µM), actives largely listed as activators | S. cerevisiae FUS-expressing, growth rescue, OD600, 24 h;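 also: plate controls were DMSO vehicle for no effect and reference control for full effect; nearly all actives have a fitted effect of over 55% in size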
#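 Steps: raffinose overnight preculture; dilution to OD 0.005 in 2% galactose minimal medium; compound addition (concentration series); 24hr at 30C, 99% humidity; absorbance read at 600 nm.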
# TDP-43 yeast inh: qHTS of TDP-43 Inhibitors | TDP-43 expressing yeast growth rescue, BacTiter-Glo, 24 h | 410,000 compounds, 1.8% hits | AID 652104, 2013 | Potency, µM (doses to about 46.1 µM), for inactives: top-dose growth rescue (activation), hits mostly activators; also: % of control where 0% means no effect; nearly all actives have a fitted effect of over 50% in size
#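 In this qHTS, compounds that restore growth of yeast expressing TDP-43 appear as activators. Cells (OD600=0.02, galactose medium, raffinose-pregrown) are incubated with compound 24 hr at 30 deg C and growth is quantified by BacTiter-Glo.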
# Numbers without * were called inactive; i = inactive; ? = inconclusive; nt = no result given; ! = a repeat was not active; [ ] = another dose, or the depositor's remark. Calls follow the shape of the dose curve; as a rule, active = well fitted curve in the direction sought with a large enough effect; inconclusive = small, poorly fitted or top-dose-only effect, or another doubt; inactive = no such curve, though single readings can be large; an effect the other way counts as inactive or inconclusive. Potency is read from the fitted curve at half-maximal effect.
SMILES,Mito fusion yeast,aSyn rescue,Abeta rescue,FUS yeast rescue,TDP-43 yeast inh
O=c1oc2ccc(Br)cc2cc1-c1nc2ccccc2o1,1%,0%,i,i,-13%
O=C(O)c1ccccc1NC(=O)N1c2ccccc2Sc2ccccc21,nt,nt,i,i,20µM*
CC(=O)Nc1ncnc2c1c(-c1ccc(Cl)cc1)nn2C(C)(C)C,8%,3.5µM*,i,i,9%
Cc1onc(-c2ccccc2Cl)c1C(=O)Nc1ccc(-n2nncc2-c2ccco2)cc1,-2%,10%,i,8.9µM*,-14%
COc1ccc(OC)c(-c2csc(NC(=O)Cc3ccc(F)cc3)n2)c1,-13%,5%,i,i,14µM*
CCOC(=O)Cn1c(C2CC(=O)N(c3ccc(C)cc3)C2)nc2ccccc21 (stereo not given),nt,nt,i,i,8%
O=C(COCc1cc(-c2cccs2)on1)Nc1cc(Cl)ccc1O,nt,nt,i,i,6%
CCCCc1nc2cc(C(=O)N3CCCC(OCCC)C3)ccc2o1 (stereo not given),-7%,9%,i,i,14µM*
CCc1ccc(CNC(=O)c2cc3c(C)nc4ccccc4c3o2)cc1,16%,26%,i,?,20µM*
COc1ccc(N2CCN(C(=S)NC(=O)c3cccs3)CC2)c([N+](=O)[O-])c1,-8%,9%,?,i,22µM*
Nc1nn(-c2ccccc2)c(N)c1N=Nc1ccccc1F,6%,-26%,i,i,13µM*
CCCCN(C=O)c1c(CC)nc2c(OCC(=O)c3ccc(F)cc3)cccn12,nt,-8%,i,i,-5%
CC1CC1c1ccc(/C=C(\C#N)C(=O)Nc2ccc(Cl)cc2)o1 (stereo not given),13%,-15%,i,nt,24%
O=C(Cn1ccn(-c2ccc(F)cc2)c(=O)c1=O)Nc1ccccc1C(F)(F)F,nt,nt,i,i,18%
Clc1cccc(CSc2nnc(-c3ccccn3)n2Cc2ccco2)c1,30%,8%,i,?,20µM*
CCCCNc1c(-c2ccc(OC)c(Sc3ccc(OC)cc3)c2)nc2cnccn12,nt,16%,i,?,32µM*
Cc1ccc2[nH]c(-c3cccc(F)c3)cc(=O)c2c1,-2%,7%,i,i,19%
NC(=S)N=Nc1c(O)n(Cc2ccccc2)c2ccccc12,-5%,-7%,i,i,-16%
Fc1ccc(CNc2ccn3nc(-c4ccccc4)cc3n2)cc1,nt,15%,?,?,18µM*
O=C(Oc1ccc(C(=S)N2CCOCC2)cc1Cl)c1ccccc1F,1%,-21%,i,i,12%
CC(C)Cc1ccc(C(=O)NCc2ccc3c(c2)OCO3)o1,2%,-3%,i,i,14µM*
COc1ccccc1CCC(=O)Oc1ccccc1C#N,0%,-7%,i,i,-11%
CCOc1ccc(CCNC(=O)CCSCc2cccc(Cl)c2)cc1OCC,nt,nt,i,i,22µM*
Cc1cc(C)c(C)c(S(=O)(=O)N2CCC(C(=O)N3CCN(c4ccc(F)cc4)CC3)CC2)c1C,nt,8%,i,i,?
O=C(CSc1nnc(-c2ccc(F)cc2)o1)N1CCCc2ccccc21,nt,nt,i,i,20µM*
Cc1ccc(NC(=O)COC(=O)c2ccco2)cc1S(=O)(=O)N1CCCCC1,nt,-4%,i,i,5%
Cc1cccc(C)c1NC(=O)C(c1ccc(C#N)cc1)n1c(=O)c(-c2ccccc2)nc2ccccc21 (stereo not given),nt,6%,i,?,-3%
N#CCSc1nnc(COc2cccc3ccccc23)n1-c1ccccc1,-3%,0%,i,i,20µM*
COc1ccc(N2CCN(CCCNC(=O)COc3ccc(C)cc3)CC2)cc1,nt,nt,nt,i,nt
Cc1ccc(-c2cc(N)n(-c3ccccc3)n2)cc1,13%,-19%,i,i,20µM*
